# Reference: the supplement of paper PMC12632987
# T1: FBXL12, Q9NXK8
# T1 chain: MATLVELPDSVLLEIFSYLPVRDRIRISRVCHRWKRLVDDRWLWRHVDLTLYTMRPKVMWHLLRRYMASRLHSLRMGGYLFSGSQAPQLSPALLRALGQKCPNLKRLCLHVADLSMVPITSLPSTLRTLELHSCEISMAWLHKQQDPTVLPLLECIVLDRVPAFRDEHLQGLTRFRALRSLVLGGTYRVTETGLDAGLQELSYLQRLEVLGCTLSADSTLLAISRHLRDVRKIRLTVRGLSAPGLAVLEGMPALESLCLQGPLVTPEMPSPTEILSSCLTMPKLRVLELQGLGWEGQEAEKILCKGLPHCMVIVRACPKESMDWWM
# B1: FBXL12_hotspot_59_72 (protein)
# chain: MRRVVVRGPPEQALAQALALLEALLALLVEHEGTPDEPRLLELLESTYRELLRTARALGDAAAIERARAAIEAAKARLSPATAARLAEAVARAEAEVEAE
# B2: FBXL12_hotspot_59_73 (protein)
# chain: MVEVVIRGPLEQAIEQALALLKAAAELIVKHEGTEKQERLVSIFISTLRELYRLAAEAGDEEAIEEADKIVKELMEKVDPETAAKLKAEREAIKKELAAA
# B3: FBXL12_hotspot_59_74 (protein)
# chain: MLEIRVSAHPDESTEQIKNTIRYAVEMIKELIERGLIEDAIAAIRSLGRSVTEIVIRRKNEEVYNFFLELLEELKEIANPEVKKVIDEVIKEFKERVKKA
# B4: FBXL12_hotspot_59_75 (protein)
# chain: MLEIRVSAHPDESLEAIKRTVEYAIEMIKELIKRGRIEDAKAAIRSVTRSVTEIVIRKGNEELAEHFLELLEELKEIANEEVKKVIEEAMEEFRERVAAA
# B5: FBXL12_hotspot_59_76 (protein)
# chain: MRRIILRGPPEQRRANLVAYSDALIKLIKEHKGTPEAERLEEMLVGLFEEALRQAEAERDRALLETLAEQVKKAIPFVSPEYAKRLEEILERIERALAEL
# B6: FBXL12_hotspot_109_4 (protein)
# chain: MTRILVGAATTPEAARHTFSTIVEIAKGLKDEEVIAVLVVLDDPEMRAIAERAAEELRALGAEVRLEVAPTLEALEAARARLLAEAEAEADARDAAAAAA
# B7: FBXL12_hotspot_59_77 (protein)
# chain: MRRIIISGPSEQRIRNLREFSDALIELIDKHKGTPEAERLEEMLVGLFEESLKIAKEEKDVELLKELKKLVEEAIPHVSPEYAERLKKILEEIEKELAEL
# B8: FBXL12_hotspot_59_78 (protein)
# chain: MRRIIISGEPEQRIKNLKELSDALIELIDKHKGTPEAERLEEMLVGLFEEALEQAKKEKDLELLETLKKEIEKAKPHVSPEYAEKLEELLKEVEKEIAEL
# B9: FBXL12_hotspot_59_79 (protein)
# chain: MRRIIVRGEPEQVIKQTRALADALIALIDEHRGTPEQARLEDMLVGLFEETIKYAKEIGDVELLETIVELADRALPHVSPEYQKRIEELRKEALEAIKKL
# B10: FBXL12_hotspot_59_80 (protein)
# chain: MRVIRISGEPEQRIRQFELYSDALIELIKEHKGTPEAERLEEMLVGLFKYMLEVAKKEKNVELLETLVKQARKALPHVSPEYAKELEKIIKEAEKAIAEL
# B11: FBXL12_hotspot_59_81 (protein)
# chain: MRRIIIRGEPEQRLRQFEALAKALIELIKEHKGTPEAERLEEMLVGLFEEALKYAKEEKDVELLEALIKLAKEALPYVSPEYQKRLEKIIEEAEKAIKEF
# B12: FBXL12_hotspot_59_82 (protein)
# chain: MVTVRVRGPLEQALAQALALLRAATALLAELADSPKRPKLLEIYKAVLREAVRLATEAGDEEALAEIERLLAEARAAVSPEDAAELEEAYAEARREAAAA
# B13: FBXL12_hotspot_59_83 (protein)
# chain: MIEVRVRGPVEEALRRALELLRAARELLKKHKDSPLYPRILEIFESALREAVRLAVEAGDEEALREAEEIVEEAEKVVSPEDAERLREALERAKREAEEE
# B14: FBXL12_hotspot_59_84 (protein)
# chain: MRKVVIRGPPEQALANALALLRAAVELLKEHAGSELAPRILEFFLSTLKEAVRAAIALGDEEALEEIERLVEEAQEAVDEEDARRLREALERAREEAEAA
# B15: FBXL12_hotspot_59_85 (protein)
# chain: MRVVIVRGPVEEAARRITELLEAIAELLREIPQDERAERLVEIALSLLEEAVRLVEEGLDEELARRVIEAAERAAEEATPEQAERLNEAIERLREAIERR
# B16: FBXL12_hotspot_67_86 (protein)
# chain: MLRLLVIRIRAETVEEARRSLALAEAYVRAARARGWRVLVVAWAATPEVAALFRERLAELEREYGARTVLIEDRENGEEELARTTARLKAELLAEMDEEE
# B17: FBXL12_hotspot_109_5 (protein)
# chain: MTVLLVARATTPEAARRTGETALAIARGLRAAGHEVIAVIVTLEEAREIAEATAAELRALGAEVRLRTAATPEEVERAYAELRAEALARLDAREAAAAAA
# B18: FBXL12_hotspot_69_87 (protein)
# chain: EFTVIVRDVSVEYALALAEAALERAEEALAAGDREAFLRLARVALAAIENILEEDPERALELAERLAELLERADDPRFEPLLERARELIERARRLLEERR
# B19: FBXL12_hotspot_69_88 (protein)
# chain: MIEVRVSESSVEYALELGRAAVEKLEEAVKNGDWETAERLVDLIISIAEAIAELRPEEAIELLERAAKILKKDDSEKAKELLEKVEKKIKELKKKAKELK
# B20: FBXL12_hotspot_69_89 (protein)
# chain: MIEVRASESSIEYVKELAESALKLAKKALKEKDLETLLKLAEILISAAREIAKYEPEYALELLKELLKLLKEAKTEEAEKAAKEAEKAIKEIKKLIEERK
# B21: FBXL12_hotspot_69_90 (protein)
# chain: MIEVKASKESVDYVAELMKSALELAKKYLKEGDYENLLKAAEILIGAARAIKEYKPEEAAKLLEELIKVLKEAGTPEAKELAKEAEKVLEEIKKIIKERE
# B22: FBXL12_hotspot_77_91 (protein)
# chain: MKTVTIRVSFPAVPPEEAEALRERALRAMETALEIARGLKAAHPDVKIVIVLRIEGNPEVAREVAERAVREAHELGIEFRDESAPEVRAAAEALLAALAA
# B23: FBXL12_hotspot_77_92 (protein)
# chain: MSHLEIVVSQPATPPERREEALARARHTARYAAEIARGAKERQPELRITLVVRSEADPETTRALVRILAETAKELGVELVVEVAPENEAVAREVLAELGL
# B24: FBXL12_hotspot_78_93 (protein)
# chain: MRTLVISIPAFVSPDAAARARGIAYQAAAAIEALRAGWEVVISHADTPEAKRAALTILERAVAETGDEARIRSEEGRGAREILAELRAALAAEDEAAAAA
# B25: FBXL12_hotspot_78_94 (protein)
# chain: MRKLVITIPEPVTPDEEARRRGVEYQAQAAIEALKAGWEVVISHADTPEAKRAALEILEKAVAETGDKEKIKSADGKNADEMLAELKAELAEEEARRAAA
# B26: FBXL12_hotspot_78_95 (protein)
# chain: MRVLRIVIPADLPPDPEQRQRGIEYQAQAAIEAVRAGWEVVIEAADTPEAKRAALEILRRTLAETGDPERIRSPEGENAREILARLEAELAAEEAAAAAA
# B27: FBXL12_hotspot_81_96 (protein)
# chain: ATRELRITLQFTADDTEEEIIRRGRYHLELMYEAAKAGWEIASVTLDEAALEKSLTPERQALARRVTAILQEAAAEFRAARDAPDSVFDAILAEALARLA
# B28: FBXL12_hotspot_109_6 (protein)
# chain: MRVILSALGTEPELAERTFEATVTIAEGLLAAGHEVRVVLVAVEENREVAEAAAARLRALGAEVRLVVEETPEAAREAHERLLAEAEEELDREEEERERA
# B29: GBRAPL2_0_7187 (protein)
# chain: YRKEIEEAKKLSIEEAAEKFIKLVKEAVEDPSFSKEEIEELALEIVDTLVEIVKKENTEEAEDIYAETIREIREILEKVDPNLAAYVETEGFSKLLEIEE
# B30: GBRAPL2_0_7188 (protein)
# chain: VEERIKEAEKLSIEEASKKFIEIIKEVVEDPSYSLEEIEEIALRIMKALTKIVKKENTEEAEKIYAETADKIREILSKVDPNIANYIETEAYSELLEIEE
# B31: GBRAPL2_0_7189 (protein)
# chain: LEERLEAARELSIEEAAEELLRLIREAVEDPSFSLEEIEELARRAVEVLVEIVRRENTEEAEEIAAETADEMREILLEIDPNLAADVETEFYSELLEIEE
# B32: GBRAPL2_0_7190 (protein)
# chain: YEEELEEISKLPIEEFAERGVELVERAVADPSLSLEELEELALRVIRLLYEKVKEEKTEEAEDIYVEAADRIAAILAAVDPRLAAYVATEAGSLLYEWES
# Key:
# [1] = biological target: T1, FBXL12, Q9NXK8; test: median log2 fold change of GCK-ALFA target abundance (FLAG IP / Myc IP barcode read proportion) (log2 ratio); each designed protein is fused to an ALFA-tag nanobody in HEK293 cells to bring the named protein to FLAG-tagged glucokinase (GCK); Myc marks an untargeted standard; higher = target protein stabilised (more abundant); conditions: target protein: 3xFLAG-MCP-GCK-ALFA reporter; HEK293 landing pad (RPLP)
# Outline: (§1)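 An ALFA-nanobody-fused binder library was recombined into HEK293 landing-pad cells and induced with 2 μg mL^−1 doxycycline. Cells were transfected with a plasmid expressing a FLAG-tagged target and a Myc-tagged standard. After 48 h, lysates underwent anti-FLAG and anti-Myc immunoprecipitation, and circular RNA barcodes were reverse transcribed, amplified and sequenced. Target abundance is the per-binder median log2 ratio of FLAG to Myc barcode read proportions. Barcodes needed ≥10^−7 proportion in both replicates, binders ≥3 barcodes per replicate, and a 10^−6 pseudocount was added; the two replicates were pooled.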
# [2] = biological target: GABARAPL2, P60520; test: as above; conditions: target protein: 3xFLAG-MCP-GCK-ALFA reporter; HEK293 landing pad (RPLP)
# Chain of GABARAPL2, P60520 (P60520 whole entry): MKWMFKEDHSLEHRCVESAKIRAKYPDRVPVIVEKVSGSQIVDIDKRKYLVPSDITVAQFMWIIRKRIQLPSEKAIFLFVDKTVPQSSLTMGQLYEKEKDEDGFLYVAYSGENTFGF
# Outline: as §1
Binder,median log2 fold change [1],median log2 fold change [2]
B1,-0.077,–
B2,-0.363,–
B3,0.185,–
B4,-0.31,–
B5,-0.366,–
B6,-0.542,–
B7,0.0852,–
B8,0.0323,–
B9,-0.207,–
B10,-0.4,–
B11,-0.417,–
B12,-0.218,–
B13,-0.0926,–
B14,-0.544,–
B15,-0.444,–
B16,-0.304,–

Binder,median log2 fold change [1],median log2 fold change [2]
B17,-0.531,–
B18,-0.369,–
B19,-0.107,–
B20,0.238,–
B21,-0.0708,–
B22,-0.734,–
B23,0.051,–
B24,-0.726,–
B25,0.319,–
B26,-0.49,–
B27,0.19,–
B28,0.11,–
B29,–,0.0199
B30,–,-0.00159
B31,–,-0.521
B32,–,-0.38
